# Compound activity from PubChem BioAssay.
# GC-B act: GC-B (human) receptor activation. activation, % at 10 µM. HEK293-GC-B cells, CNP EC30, cGMP TR-FRET; 0% at EC30 CNP, 100% saturating CNP. P20594. 0.11% of 370,000 active;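 active = activation at 10 µM reaching about 35% in either raw or pattern-adjusted values, limit read from the data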
# HSV replic up: HSV replication enhancement; AID 1956; HSV replication augmentation in cells, fold increase; 0.005% of 220,000 active; maximum fold increase; in the data active = maximum fold increase above about 1.5; tested in PC3 cells
# Efflux pump mplx: antifungal efflux pump inhibition, Nile Red retention | S. cerevisiae Candida pump triplex | inhibition, % at 10 µM | 0.44% of 330,000 active | AID 485275;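 active = plate passing quality check with inhibition over a set limit, or well fluorescence over plate mean plus 4 SD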;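 also: Nile Red retained in pooled yeast measured as flow cytometry median fluorescence; 0% = buffer negative control and 100% = Enniatin B positive control; higher means more Nile Red kept so more efflux inhibition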
# H9c2 TAG inh: triacylglycerol accumulation inhibition; H9c2 cells, Nile Red lipid (TAG) fluorescence; cells loaded with 200 µM oleic acid; inhibition, % at 12.5 µM; 0.66% of 230,000 active; AID 651582;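 active = pattern-corrected inhibition of lipid staining of at least 50% with the nuclear-stain viability signal not falling by more than 50%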;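 also: 0% = DMSO wells and 100% = triacsin C control wells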
# GC-A act: GC-A (human) enzyme activation; HEK293 GC-A cells, cGMP TR-FRET, EC30 ANP; 0% at EC30 ANP, 100% saturating ANP; activation, % at 10 µM; 0.14% of 370,000 active; in the data active = activation above about 40%
# Target sequence (P16066 whole entry, looked up): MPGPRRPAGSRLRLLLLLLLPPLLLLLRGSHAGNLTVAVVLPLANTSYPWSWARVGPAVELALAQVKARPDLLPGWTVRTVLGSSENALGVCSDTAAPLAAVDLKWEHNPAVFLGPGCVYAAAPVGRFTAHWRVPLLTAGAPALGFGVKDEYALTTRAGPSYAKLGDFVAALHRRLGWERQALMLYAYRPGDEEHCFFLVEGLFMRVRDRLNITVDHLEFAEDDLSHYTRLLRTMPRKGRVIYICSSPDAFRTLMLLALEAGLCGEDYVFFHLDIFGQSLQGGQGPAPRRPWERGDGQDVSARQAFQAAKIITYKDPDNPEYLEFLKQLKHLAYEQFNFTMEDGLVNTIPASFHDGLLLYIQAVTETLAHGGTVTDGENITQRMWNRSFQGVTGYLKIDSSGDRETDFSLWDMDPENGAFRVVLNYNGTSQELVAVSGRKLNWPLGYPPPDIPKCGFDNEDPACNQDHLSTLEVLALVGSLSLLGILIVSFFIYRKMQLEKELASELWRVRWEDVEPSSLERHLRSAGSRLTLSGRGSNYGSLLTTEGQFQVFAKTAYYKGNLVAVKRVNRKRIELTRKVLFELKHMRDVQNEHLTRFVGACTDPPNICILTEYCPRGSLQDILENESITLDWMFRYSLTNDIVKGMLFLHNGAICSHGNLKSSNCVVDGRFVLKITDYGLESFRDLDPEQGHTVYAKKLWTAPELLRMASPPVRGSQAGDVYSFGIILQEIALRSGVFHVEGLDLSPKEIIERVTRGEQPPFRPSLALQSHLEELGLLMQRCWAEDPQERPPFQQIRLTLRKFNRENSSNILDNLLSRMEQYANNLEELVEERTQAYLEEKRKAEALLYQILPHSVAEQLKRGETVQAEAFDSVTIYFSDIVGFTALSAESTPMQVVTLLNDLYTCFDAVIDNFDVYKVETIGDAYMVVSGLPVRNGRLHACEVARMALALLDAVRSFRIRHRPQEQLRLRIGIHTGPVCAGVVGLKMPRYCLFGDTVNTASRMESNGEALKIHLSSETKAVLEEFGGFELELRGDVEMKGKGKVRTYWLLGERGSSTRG
# A1 inh: inhibitors of the anti-apoptotic protein A1, read as caspase activation; caspase activation, % (no concentration beside the values); AID 2462; MEF A1-2A-BIM cells, Caspase-Glo 3/7 luminescence, 3 h; percent of clofoctol response, vehicle zero; 0.066% of 330,000 active;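 active = over half of replicate activation scores above 10%, or exactly half above 10 with the replicate mean above 10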
# H9c2 TAG conf: triacylglycerol accumulation inhibition, confirmation; shares compounds with H9c2 TAG inh; H9c2 lipid accumulation, Nile Red fluorescence; cells loaded with 200 µM oleic acid; inhibition, % at 12.5 µM; 71% of 990 active;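 active = mean inhibition across replicates of 40% or more; inactive = mean inhibition below 40%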;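 also: plate controls were DMSO only wells for no effect and Triacsin C treated wells for full effect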
# The depositor's hits bear a star; i = inactive; . = no result given. An excerpt weighted towards active compounds, which were near 1% of everything screened.
SMILES,GC-B act,HSV replic up,Efflux pump mplx,H9c2 TAG inh,GC-A act,A1 inh,H9c2 TAG conf
CCOC(=O)[C@@H]1[C@H]2COc3ccc(Br)cc3[C@@H]2N2C(=O)N(c3ccc(C(F)(F)F)cc3)C(=O)[C@@]12C,-4,.,0,52*,-8,0,69*
CCOC(=O)[C@@]12CCCC3=C1N(CCC3)C(=O)[C@H]2CC(=O)N1CCCCC1,8,.,.,.,2,.,.
O=C(Nc1ccc(-c2csc(Nc3cccc(C(F)(F)F)c3)n2)cc1)c1cc([N+](=O)[O-])cc(C(F)(F)F)c1,-2,i,0,71*,-3,-1,68*
COc1cc(C2C(C#N)=C(N)Oc3cc4c(cc32)OCO4)cc(OC)c1OC (centres undefined),-17,i,0,51*,-23,1,71*
COCCOC(=O)c1[nH]c2c(c1C)C(=O)CC(c1cccs1)C2 (centres undefined),-10,i,.,44,-1,.,.
CCc1nn2c(N3CCOCC3)cc(C)nc2c1-c1ccc(F)cc1,-17,i,0,70*,-3,2,64*
Cc1cc(C)c(NC(=O)CSc2nc3ccc(NC(=O)CSc4nnnn4Cc4ccccc4)cc3s2)c(C)c1,-1,i,1,56*,1,-1,42*
CCC(=O)Nc1nonc1-c1nc2ccccc2n1Cc1cccc2ccccc12,-1,i,0,50*,-1,0,65*
Cc1ccc(-n2c(SCc3cccc(F)c3)nnc2-c2cccc(C)c2)cc1,-23,.,.,.,-27,.,.
Cc1cc(C)cc(C(=O)OCCN2CCN(C3CN(Cc4cn(Cc5ccccc5F)nn4)S(=O)(=O)C3)CC2)c1 (centres undefined),3,.,.,.,3,.,.
COC(=O)C1CN(Cc2ccc(Cl)cc2)CCS(=O)(=O)N1Cc1cn(Cc2ccc(C)cc2)nn1 (centres undefined),-7,.,.,.,-7,.,.
COc1ccc(CCC[C@@H](CCC(=O)N(c2ccccc2)c2ccccc2)CCc2ccccc2)cc1,8,.,.,.,2,.,.
C[C@H]1CCCN1c1ccc2c(c1)OCCCN(C1CC1)S2(=O)=O,1,.,.,.,-1,.,.
CCN1CCN(Cc2ccc(NC(=O)c3cc(NC(=O)C4=NN(c5ccccc5)C(=O)C4)cc(OC)c3)cc2C(F)(F)F)CC1,4,i,0,12,-1,0,.
CCS(=O)(=O)Nc1ccc2c(c1)C(=O)N(C)[C@@H]1CC[C@H](CC(=O)NCCCN3CCOCC3)O[C@H]1CO2,4,.,.,.,1,.,.
COc1ccccc1NC(=O)Nc1nc(C(N)Cc2ccc(C(F)(F)F)cc2)cs1 (centres undefined),-1,.,.,79*,-4,.,69*
COc1ccc2nc(NC(=O)c3cccc(OCc4c(C)noc4C)c3)sc2c1,-3,.,0,58*,4,-4,48*
Cc1occc1C(=O)NC(C)CCc1ccccc1 (centres undefined),-4,i,0,51*,3,0,54*
COc1ccc(OC)c(NC(=O)c2ccccc2N(Cc2ccccc2)C(=O)C(C)Cl)c1 (centres undefined),-11,.,.,.,1,.,.
O=C(Cc1cc(=O)[nH][nH]1)N/N=C/c1ccccc1C(F)(F)F,2,.,.,.,2,.,.
Cc1ccc(-c2nn(-c3ccccc3)cc2NC(=O)CCl)cc1,-7,i,0,51*,1,0,80*
O=C(Nc1ccc2ncccc2c1)c1cc(-c2ccc(Cl)cc2)nc2ccccc12,-1,.,.,.,0,.,.
CCCOc1ccc(F)cc1-c1cc(C(=O)NCc2cc(OC)cc(OC)c2)[nH]n1,11,.,.,54*,7,.,50*
